According to PubChem BioAssay AID1566 (Sanford-Burnham Center for Chemical Genomics, 2009):
The whole screen tested about 290,000 compounds, of which about 1,800 (0.62%) were called active. No stated cut-off is given here; in the data, active means inhibition above about 50%; inactive means the rest. Only a selection was taken, and actives are over-represented in it overall.

experiment: inhibition of NOD2-driven NF-kB reporter – cell-based, luminescence, uHTS, HEK293 (AID 1566); settings: HEK293 NOD2/NF-kB luciferase reporter, at 4 µM, stronger effect = higher value

inhibition, active:
CCOc1cccc(/C=N/NC(=O)c2cc(C3CC3)[nH]n2)c1O 63.2%
Cc1cc(C(=O)COC(=O)c2ccccc2O)c(C)n1Cc1cccs1 89.6%
Cc1cc(/C=C2\Cc3ccccc3C2=O)c(C)n1-c1ccccc1 59.1%
Cc1ccc2c(c1)sc(-c1ccc(N(C)C)cc1)[n+]2C 51%
C=C(C)COc1ccc2c(C)c(CC(=O)N3C[C@H]4C[C@@H](C3)c3cccc(=O)n3C4)c(=O)oc2c1C 51.9%
CNc1nnc(-c2cc3cc(Cl)ccc3oc2=O)s1 94.4%
Cc1oc(-c2ccc(Cl)cc2)nc1CN1CCCC(C(=O)N2CCN(C(=O)c3ccco3)CC2)C1 (centres undefined) 50%
COC(=O)Cc1ccc(NC(=O)c2ccc(C(C)(C)C)cc2)cc1 70.7%
Cc1cccc(-n2c(C)cc(C=C3C(=O)c4ccccc4C3=O)c2C)c1 57.4%
Cc1nc(C)c(C(=O)N/N=C/c2cc(Br)ccc2O)s1 50.9%
O=C1c2ccccc2C(=O)c2c1oc(C(F)(F)F)c2C(=O)c1ccccc1 77.4%

inhibition, inactive:
CCCCCn1ccc(=N)cc1 31.1%
COc1cc(NC(=O)c2ccccc2)c(OC)cc1Cl -0.5%
C/C(Cn1nnc([N+](=O)[O-])n1)=N\NC(=O)c1ccc(O)cc1 37.7%
CSc1ccccc1OCc1cc(C(=O)N2CCSCC2)no1 -40.6%
O=C(COc1ccc(S(=O)(=O)NCc2ccccc2)cc1)NCC1CCCO1 (centres undefined) -3%
CC1=C(C(=O)OCc2ccccc2)C(c2cccc([N+](=O)[O-])c2)NC(=O)N1CCCCCC(=O)O (centres undefined) 10.6%
CCn1nc(C(=O)OCC(=O)c2cc(C)n(Cc3cccs3)c2C)c2ccccc2c1=O -20.7%
Cc1cc(-c2ccc([N+](=O)[O-])cc2)nc2ccccc12 -13.5%
Cc1cnn(-c2cc(N/N=C/c3ccc(F)cc3)ncn2)c1 -26.9%
O=C(c1ccc(Sc2cccc(Cl)c2)c([N+](=O)[O-])c1)N1CCN(c2ccccn2)CC1 9.4%
Cc1cccc(NC(=O)NCc2ccc3c(c2)cc(C)n3C)c1 10.6%
COc1ccc(-c2nnc3sc(C4CCCCC4)nn23)cc1OC 13.6%
O=c1c(Cl)c(N2CCOCC2)cnn1-c1nc2ccccc2[nH]1 -110%
CCOC(=O)c1[nH]c2ccc(OCC)cc2c1NC(=O)CN1CCC2(CC1)OCCO2 -2.2%
Cc1ccccc1Nc1ccc2nonc2c1[N+](=O)[O-] 17.9%
NC(=O)c1cc([N+](=O)[O-])ccc1NCCN1C(=O)c2ccc(C(=O)O)cc2C1=O 17.5%
COc1ccc(OC)c(N2C(=O)CC(C(C)c3ccccc3)C2=O)c1 (centres undefined) 9.7%
COc1cccc(-c2cc(C(F)(F)F)n3ncc(C(=O)N4CCc5ccccc5C4)c3n2)c1 17.4%
COc1ccc(CNC2CCSc3ccccc32)cc1OC (centres undefined) 23.3%
CCCN(CCC)S(=O)(=O)c1ccc(C(=O)NNc2nc(-c3ccccc3)c3cc(Br)ccc3n2)cc1 -5%
CC(=O)/C(=C/c1ccc(N(C)C)cc1)C(=O)c1ccccc1 -7.8%
COc1ccc(-c2coc3c(C)c4oc(=O)c(CCC(=O)O)c(C)c4cc23)cc1 5.8%
CC(C)(C)c1ccc(-n2ncc3c2CCCC3NC(=O)CCN2CCCCC2=O)cc1 (centres undefined) 17.1%
Cc1cc(C2=NNC(=NC3CC3)SC2)c(C)n1-c1c(C)n(C)n(-c2ccccc2)c1=O -1.3%
COc1ccc(Nc2cc(Nc3ccccc3)ncn2)cc1 -87%
CCN(CC)C(=O)c1ccc2c(=O)n(CCOC)c(=S)[nH]c2c1 17.5%
Cn1c(N/N=C/c2cc3ccccc3nc2Cl)nc2ccccc21 -51%
CC(=O)CSc1ncnc2sc3c(c12)CCC3 12.6%
COc1cc(/C=C2\SC(=O)N(CCN)C2=O)ccc1OS(=O)(=O)c1cc(C)ccc1C -1.9%
O=C(c1ccc(Cl)c([N+](=O)[O-])c1)N1CCN(c2ccccn2)CC1 6.3%
Cc1ccccc1NC(=O)N1CCCC(c2nc(-c3ccc(F)cc3)no2)C1 (centres undefined) 7.4%
COc1cc(SC)ccc1C(=O)Nc1nc(C)cc(C)n1 10.5%
Cc1nnn(C23C[C@@H]4C[C@@H](CC(C(=O)N5CCN(c6ccccc6)CC5)(C4)C2)C3)n1 -0.7%
O=C(OC1CCCCC1)c1ccc(NC(=O)c2ccco2)cc1 -39.4%
Cc1ccc2nc(NC(=O)COC(=O)c3ccccn3)sc2c1 -25.5%
COC(=O)Cc1[nH]n(-c2nc3ccccc3s2)c(=O)c1C(C)=O -18.8%
COC(=O)C(CO)NC(=O)C(C)NC(=O)CNC(=O)OCc1ccccc1 (centres undefined) 9%
O=C(NCc1ccon1)C1CCC(=O)N(CCc2ccc(Cl)cc2)C1 (centres undefined) 6.3%
Cc1ccc(S(=O)(=O)NNC(=O)c2ccccc2O)cc1 8.4%
CCOC(=O)Cc1csc(NS(=O)(=O)c2cc(Cl)ccc2Cl)n1 -18.2%
Cc1ccn2cc(C(=O)N3CCCC(Nc4ccc(F)cc4)C3)nc2c1 (centres undefined) -9.3%
COc1ccc(/C=C/c2c(-c3ccc(OC)cc3)oc3ccc(-c4ccc(OC)cc4)cc23)cc1 4.5%
COc1cc(/C=C2\CCOC2=O)cc(OC)c1OC -11.1%
O=C(Nc1nc2ccc(F)cc2s1)c1cccs1 -118%
CCOC(=O)CNC(=O)c1cc(-c2ccc3c(c2)OCCO3)oc1C -25%
N#CC(=C=[N-])c1nc2ccccc2nc1-[n+]1cccc(NC(=O)c2cccs2)c1 10%
COc1ccccc1-n1c(SCC(=O)N2CCOCC2)nc2ccccc2c1=O 2.8%
COc1ccccc1C(=O)Nc1ccc(C(=O)c2ccccc2)cc1 4.1%
Cc1cc(C(=O)COc2ccc3ccc(=O)oc3c2)c(C)n1Cc1cccs1 -4.5%
COC(=O)C1=C(C)NC(C)=C(C(=O)OC)C1c1ccccn1 2.3%
COc1sc(SC)cc1/C=N/NC(=O)c1ccncc1 12.3%
Cc1cc(Cl)c(S(=O)(=O)N2CCCC2)cc1OCC(=O)NC1CCCCC1 32.3%
CCOC(=O)CSc1nc(C)c2ccccc2n1 3.1%
O=C(Oc1ccccc1C(=O)Nc1ccccc1)c1ccc(Br)c([N+](=O)[O-])c1 -12.7%
CC(C)C(NC(=O)C(NC(=O)C1O[C@@H]2OC(C)(C)O[C@@H]2[C@H]2OC(C)(C)O[C@@H]12)C(C)C)C(=O)O (some centres undefined) 20%
COc1cc(/C=C2\SC(=O)N(CC(=O)Nc3ccccc3F)C2=O)cc(Cl)c1O 18.4%
O=C(NN1CCOCC1)c1ccc(S(=O)(=O)N2CCCCC2)cc1 4.3%
CCCC(C(=O)NC1CCCC1)N(CC1CCCO1)C(=O)c1snc(C(N)=O)c1N (centres undefined) -7.3%
c1ccc(CNc2nc(NCc3ccccc3)c3ccccc3n2)cc1 -4.4%
Cc1onc(-c2ccccc2)c1C(=O)N1CCOC12CCN(c1cccc(F)n1)CC2 14.4%
COc1cc2cc(CN(CCc3ccccc3C)C(=S)NCCCN3CCOCC3)c(=O)[nH]c2cc1OC 17.4%
COc1ccc(C)cc1S(=O)(=O)N(CC(N)=O)Cc1ccccc1 -4.4%
COc1ccc(C/C(C)=N/NC(=O)c2cccnc2)cc1 -5.6%
CCCCN1C(C)=CC(=C2C(=O)c3ccccc3C2=O)C=C1C -61.1%
O=C(O)COc1ccccc1/C=N/n1c(C2CCCCC2)n[nH]c1=S 17.3%
O=C(/C=C/c1cn(-c2ccccc2)nc1-c1cccnc1)N1CCCCC1 10%
CCn1c(C)c(C(C)=O)c(N2CCN(c3cccc(Cl)c3)CC2)nc1=S 15.5%
Nc1ccc(-c2nc3c(Cl)c(N)ccc3[nH]2)cc1 -6.6%
CCOc1ccc(-n2c(N)c(-c3nc4ccccc4[nH]3)sc2=S)cc1 9.9%
O=C(CN1C(=O)NC2(CCCC2)C1=O)Nc1ccccc1C(F)(F)F 18.6%
O=C(CSc1nnc(-c2ccc(F)cc2)o1)Nc1ccc(S(=O)(=O)N2CCCCCC2)cc1 -4.4%
CCN=C1NN=C(c2cc(C)n(CCc3ccccc3)c2C)CS1 0.1%
CCOc1ccccc1/C=C/C(=O)NCC(=O)N1CCC(N(C)C2CCCCC2C)CC1 (centres undefined) 9.7%
COc1ccc(NC(=O)COC(=O)C2CC(=O)N(c3ccc(OC(C)C)cc3)C2)cc1 (centres undefined) 6.7%
CC(NC(=O)Nc1ccccn1)N1C(=O)C2C3C=CC(C3)C2C1=O (centres undefined) 15.9%
CCOC(=O)c1c(NC(=O)CSc2nc3ccccc3c(=O)n2-c2ccc(F)cc2)sc(C(C)=O)c1C -19.4%
COC(=O)C1CCN(C(=O)Cc2ccc(Br)cc2)CC1 -8.4%
N#CC(c1nc2ccccc2nc1N1CCCC1)S(=O)(=O)c1ccccc1 (centres undefined) -3.3%
N#Cc1c(-c2ccccc2)cc(-c2ccccc2)nc1SCc1nnc(-c2ccccc2)o1 15.7%
CCN1CCN(S(=O)(=O)c2cc(OCC(=O)NC3CCCCC3)c(C)cc2Cl)CC1 35.8%
O=C(/C=C/c1ccccc1)NC(=S)NNC(=O)c1cnccn1 20.5%
CC(C)CC(NC(=O)OC(C)(C)C)C(=O)NC(C(=O)N1CCCC1C(N)=O)C(C)C (centres undefined) 4.1%
Nn1cnnc1SCC(=O)Nc1ccc(C2CCCCC2)cc1 -14.6%
